Source: PubChem
This is a sample that favours compounds with a hit; in the whole collection about 21% have one here.
CHX counter: affects cycloheximide protein synthesis inhibition readout, counter-screen; cell reporter, cycloheximide protein synthesis inhibition counterscreen; max response, %; 300,000 tested, 12% active; in the data active = max response mostly above about 13%, no sharp cut-off; inactive = mostly below about 14%; note: read at 38.3 µM for the half of the compounds with a filed dose; 0% is about no effect
NS1 inh: inhibitors of influenza NS1 protein function; Potency, µM (top dose mostly 46.1 µM), without a hit: top-dose activity, positive = more growth; 270,000 tested, 0.4% active; AID 2326; calls by dose curve; note: potency is the fitted concentration of half-maximal effect; actives are rising curves; nearly all actives have a fitted effect of over 50% in size
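In this qHTS, NS1 from influenza A is expressed in budding yeast, where it slows growth. Cells are switched from glucose to 2% galactose medium (pH 6.0, -URA), treated with compound, and growth recovery is read at OD600.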
Pf growth 96h: inhibits malaria parasite growth, 96 h | Potency, µM (titrated, usually from 28.7 µM), for the others: at the top dose activity change, negative = inhibition, most hits filed as inhibitors | P. falciparum luciferase reporter growth, 96 h | 320,000 tested, 6.9% active | AID 504834; note: potency is the fitted concentration of half-maximal effect; % is set by controls: 0 for no effect and ±100 for the full control effect
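Luminescence readout: decreased luciferase signal marks inhibited growth of reporter-expressing P. falciparum in infected red cells (2% hematocrit, 0.05% parasitemia final), exposed to compound two generations (96 h, 37 C, 5% CO2).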
SARS PLP yeast: SARS-CoV PLP inhibition in yeast. Potency, µM (doses to about 32.9 µM), for inactives: top-dose activity, positive = growth rescue, actives largely listed as activators. AID 485353. 330,000 tested, 0.19% active. S. cerevisiae expressing SARS-CoV PLpro, growth rescue; calls by dose curve; note: potency is the fitted concentration of half-maximal effect; 0% is about no effect; nearly all actives have a fitted effect of over 55% in size
Pf growth 48h: P. falciparum growth inhibition at 48 hours (one generation); AID 504832; 310,000 tested, 5.9% active; Potency, µM (doses to about 28.7 µM), for inactives: top-dose activity change, negative = inhibition, actives largely listed as inhibitors; P. falciparum luciferase growth in erythrocytes, 48 h; note: potency is the fitted concentration of half-maximal effect; % is set by controls: 0 for no effect and ±100 for the full control effect
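Firefly luciferase activity from engineered P. falciparum reports growth; inhibitors lower the luminescent signal. Cultures contained 2% hematocrit erythrocytes at 0.1% final parasitemia.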
Shiga inhibitor: inhibitors of Shiga toxin in Vero cells | Vero cells, Shiga toxin protein synthesis inhibition reporter | inhibition, % at 38.7 µM | 290,000 tested, 9.2% active; in the data active = inhibition mostly above about 28%, no sharp cut-off; inactive = mostly below about 43%; note: 0% is about no effect
* hit, by the source's call; ? = inconclusive; . = no result given; ! = a repeat was not active. Unless noted, calls come from the whole dose curve; as a rule, active = well fitted inhibition curve with a large enough effect; inconclusive = small, poorly fitted or top-dose-only effect, or another doubt; inactive = no such curve, though single readings can be large or run the other way.

SMILES	CHX counter	NS1 inh	Pf growth 96h	SARS PLP yeast	Pf growth 48h	Shiga inhibitor
Cc1cc(NC(=S)NC(=O)CC(C)C)ccc1Br	32*	10%	?	11%	0%	115*
CCOC(=O)N1CCC(N(CCN(C)C)C(=S)Nc2cccc(OC)c2)CC1	-9	.	7.4µM*	3%	-5%	-3
CCC(C)(C)NC(=O)CN(C(=O)CCC(=O)Nc1ccccn1)c1ccc2c(c1)OCO2	-4	7%	-24%	-3%	-17%	-7
COc1ccc(CP(=O)(c2ccccc2)c2ccccc2)cc1	-3	-53%	?	-11%	?	8
Cc1cnc2c(c1)C(=O)c1ccccc1-2	11	-5%	2%	-3%	21%	21
O=C(Cn1cc2c(n1)CCCCC2)Nc1c(F)c(F)cc(F)c1F	-5	-8%	15µM*	4%	.	-13
CCOC(=O)N1C(C)CN(/[N+]([O-])=N/Oc2ccc([N+](=O)[O-])cc2[N+](=O)[O-])CC1C (stereo not drawn)	7	.	.	.	.	32
COc1c(OC(C)=O)ccc(/C=C/c2ccc3cccc(OC)c3n2)c1[N+](=O)[O-]	22*	20%	?	-37%	?	41*
COC(=O)c1ccc(Cl)c(NC(=O)CN2CCC(C)CC2)c1	21	?	-10%	?	.	13
COc1ccc(/C=C(\NC(=O)c2ccccc2)C(=O)OCC2CCCN3CCCCC23)cc1OC (stereo not drawn)	-2	.	-11%	2%	0%	-3
CCCNC(=O)c1noc2c1CCc1ccccc1-2	42*	-8%	-22%	-11%	105%	64*
Cc1cc(C)nc(N(C#N)CC(=O)c2ccccc2)n1	37*	2%	.	-1%	0%	48*
O=C(Nc1ccc(N2CCOCC2)cc1)C1CC(=O)N(c2ccc(F)cc2)C1 (stereo not drawn)	-6	3%	10µM*	1%	-22%	13
Fc1ccc(Nc2nc(Oc3ccccc3F)nc(N3CCCC3)n2)cc1	7	2%	.	-7%	1.5µM*	-12
CCO[C@H]1OC(C(=O)N2CCN(C)CC2)=C[C@@H](c2ccc(Br)cc2)[C@@H]1CCCO	-2	2%	8%	0%	-8%	-4
CCOc1ccc(NC(=O)c2ccc(N3CC4CC(C3)c3cccc(=O)n3C4)c(N)c2)cc1 (stereo not drawn)	3	12%	?	-3%	-13%	-2
c1ccc(NCc2cccnc2)cc1	-2	-2%	7%	9%	-1%	-15
COc1ccccc1-c1ccc(/C=C2\C=CC(=O)O2)o1	45*	-5%	0%	-3%	7%	92*
CC1(c2ccc(OC(F)F)cc2)NC(=O)N(CC(=O)Nc2ccc3[nH]c(=O)[nH]c3c2)C1=O (stereo not drawn)	.	.	?	-6%	?	.
Cc1cc(OCCCC(=O)NCCc2nnc3ccccn23)ccc1Cl	.	.	.	2%	.	.
COc1ccc(C)cc1-n1nnnc1SCC1CCCO1 (stereo not drawn)	11	-4%	?	-3%	.	-3
CCCN(C(=O)CSCC(=O)Nc1ccc(OC)cc1)c1c(N)n(Cc2ccccc2)c(=O)[nH]c1=O	.	.	8%	2%	-18%	.
CC1c2[nH]c3ccccc3c2C[C@H]2C(=O)N(CCCN(C)C)CC(=O)N12 (stereo partly drawn)	7	2%	20%	-2%	10%	-6
COc1ccc2c(c1)CC/C2=N\NC(=O)c1ccccc1	64*	2%	0%	-9%	30%	75*
N=c1c(-c2nc3ccccc3[nH]2)cc(C(=O)c2cccs2)nn1-c1ccccc1	3	?	?	2%	?	-7
SMILES	CHX counter	NS1 inh	Pf growth 96h	SARS PLP yeast	Pf growth 48h	Shiga inhibitor
Cc1ccc(C(=O)/C=C/c2ccc3ncccc3c2)cc1	48*	6%	40%	-12%	-4%	47*
Cc1ccc(/C=N/NC(=O)Cc2ccc(O)cc2)s1	27*	-4%	7.4µM*	1%	6%	26
O=C(O)C(=O)Cc1c[nH]c2ccccc12	0	4%	-31%	-12%	?	18
N=c1c2c(ncn1CCCO)Oc1ccc3ccccc3c1C2c1ccccc1 (stereo not drawn)	1	-2%	?	-1%	?	-14
Cn1c(SCc2ccccc2)nnc1-c1cnccn1	37*	-16%	2%	6%	13%	97*
CN(C)/N=C/c1ccc(OS(=O)(=O)c2ccccc2)cc1	47*	-1%	5%	-2%	114%	64*
CCCc1cc(N2CCN(c3ccccn3)CC2)n2nc(C)c(-c3ccccc3)c2n1	-1	-10%	?	-5%	.	-17
O=C(Nc1ccc(N2CCOCC2)cc1)c1cc(F)c(F)cc1Cl	35*	0%	10%	-7%	33%	56*
COc1ccc(CN(C(=O)c2ccccc2Br)C2CCS(=O)(=O)C2)cc1 (stereo not drawn)	-4	-6%	9%	-6%	10%	-7
COc1ccc(NS(=O)(=O)c2cccc3cccnc23)cc1Cl	7	6%	0.93µM*	4%	?	19
CC(OC(=O)c1ccccc1NS(=O)(=O)c1cccc(C(F)(F)F)c1)C(=O)N(C)Cc1ccccc1 (stereo not drawn)	-2	25%	10µM*	2%	?	-16
CC(C)c1ccc(-c2nn(-c3ccccc3)cc2C(=O)NCC2CCCO2)cc1 (stereo not drawn)	.	.	?	-6%	?	.
Cc1ccccc1C(C(=O)NC1CCCCC1)N(C(=O)CNC(=O)c1ccco1)c1cccnc1 (stereo not drawn)	6	3%	36%	1%	18%	-4
CC(C)[C@@H]1NC(=O)c2cc([N+](=O)[O-])cc(I)c2NCCCC[C@@H](C(=O)NC(CC(=O)O)C(N)=O)NC(=O)[C@H](CO)NC1=O (stereo partly drawn)	-2	-9%	8%	4%	6%	-19
c1ccc(CNc2nc3ccccc3[nH]2)cc1	26*	2%	-4%	0%	-23%	174
Cc1oc(-c2cccs2)nc1CN1CCN(CC(C)C)C(CCO)C1 (stereo not drawn)	2	-1%	1.9µM*	-1%	-7%	-6
CCOc1cc(N2CCOCC2)c(OCC)cc1NC(=O)Cc1ccccc1OC	7	5%	7.4µM*	6%	?	52
COc1ccc2oc(C(=O)OCC(=O)N(C)C3CCS(=O)(=O)C3)c(C)c2c1 (stereo not drawn)	.	.	35%	-11%	20%	.
NC(=O)C1(N2CCCCC2)CCN(C(=O)NC2CCCCC2)CC1	-4	7%	15µM*	-2%	0%	-36
O=S(=O)(CCc1nc2ccccc2[nH]1)c1ccc(Br)cc1	-2	6%	10µM*	-7%	?	-2
Cc1ccc(S(=O)(=O)N2CC=C(c3c(C)n(CC(=O)N4CCCC4)c4ccccc34)CC2)cc1C	-5	.	.	.	.	-3
COCCN1CC(C(=O)NCc2ncccc2C)CCC1=O (stereo not drawn)	1	2%	32%	-9%	18%	-24
CC/C(=N\Nc1ccc([N+](=O)[O-])cc1[N+](=O)[O-])c1ccc(O)cc1	-3	-8%	40%	0%	-18%	3
COc1ccc(-n2c(=O)c(CCC(=O)N(C)Cc3ccccc3C)nc3ccccc32)cc1	-2	.	8.3µM*	0%	10µM*	-4
CCc1ccc(-c2cc(C)no2)cc1S(=O)(=O)N1CCOc2ccccc21	13	19%	?	0%	8.3µM*	43
Cn1nnnc1SCc1csc(C2C(C#N)=C(N)OC3=C2C(=O)CCC3)c1 (stereo not drawn)	-8	.	?	1%	-11%	-9
CCOC(=O)N1CCN(C(=O)CN(Cc2ccc(Cl)cc2)S(=O)(=O)c2ccccc2)CC1	-2	-17%	?	-10%	8.3µM*	20
COc1ccc(C)cc1NC(=O)CN1CCN(S(=O)(=O)c2ccc(F)cc2)CC1	-3	-3%	.	6%	?	-3
CCC(C(=O)NC1CC(C)(C)NC(C)(C)C1)c1ccccc1 (stereo not drawn)	-5	1%	-28%	-4%	-1%	.
